CYP2C9 inh: blocks human cytochrome P450 2C9; P11712; CYP2C9 Supersomes, luciferin-H conversion, luminescence; inhibition, % at 5 µM; 96,000 tested, 20% active; AID 777;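 active = blocking of liver enzyme CYP2C9 beyond about 50% at 5 µM, limit read from the data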
Measles CPE: protection of cells from measles virus; Measles virus-infected cells, CPE protection, absorbance; AID 841; 140,000 tested, 1.5% active; protection (pct of control), % at 4 µM; in the data active = protection mostly above about 24%, no sharp cut-off; inactive = mostly below about 26%
CYP2C19 activ: activators of human cytochrome P450 2C19. P33261. recombinant CYP2C19, luciferin-H EGE luminescence; stronger effect = higher value; 0 = fully inhibited enzyme, 1 = untreated enzyme. activation factor at 5 µM. 96,000 tested, under 10 active. AID 1025;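 active = activation factor of at least 2 at 5 µM in the primary screen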;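 also: 0 = wells with 2.5 mM tranylcypromine and 1 = vehicle-only wells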
Target sequence (P33261 whole entry, looked up): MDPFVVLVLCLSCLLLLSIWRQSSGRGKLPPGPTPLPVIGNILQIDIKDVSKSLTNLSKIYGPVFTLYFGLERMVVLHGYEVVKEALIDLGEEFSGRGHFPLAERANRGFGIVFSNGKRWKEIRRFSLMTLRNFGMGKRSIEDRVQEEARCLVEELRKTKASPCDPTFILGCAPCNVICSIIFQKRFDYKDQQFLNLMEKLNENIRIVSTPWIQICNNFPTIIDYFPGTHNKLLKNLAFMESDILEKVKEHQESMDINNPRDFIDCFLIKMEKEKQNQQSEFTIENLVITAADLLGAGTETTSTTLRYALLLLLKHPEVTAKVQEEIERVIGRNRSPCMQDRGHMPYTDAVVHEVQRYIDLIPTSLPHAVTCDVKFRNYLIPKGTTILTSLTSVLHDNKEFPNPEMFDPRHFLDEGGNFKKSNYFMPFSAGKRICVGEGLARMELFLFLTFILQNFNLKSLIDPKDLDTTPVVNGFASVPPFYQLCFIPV
CYP2C9 activ: CYP2C9 (human) activation; activation factor at 5 µM; P11712; AID 1024; recombinant CYP2C9, luciferin-H conversion, luminescence; stronger effect = higher value; factor 1 = untreated enzyme, 0 = blocked; 96,000 tested, 1.4% active;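 active = activation factor of 2 or more for CYP2C9 at a 5 µM dose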;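 also: 0 = sulfaphenazole-blocked wells and 1 = vehicle-only wells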
CYP2C19 inh: blocks human cytochrome P450 2C19 | CYP2C19 Supersomes, luciferin-H EGE luminescence, 30 min | inhibition, % at 5 µM | 96,000 tested, 21% active | AID 778;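 active = CYP2C19 inhibition above a set limit at 5 µM in the primary screen, cut at about 50% in these data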;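 also: plate controls were negative control wells for no effect and 2.5 mM tranylcypromine positive control for full effect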
Numbers without * were called inactive. Sampled rows, rich in hits. Any-hit rate of the full collection: about 22%.

How did CC1(c2ccccc2)CC2CC(c3ccccc3)N1O2 (configuration not stated) do in these assays?
CYP2C9 inh: 54*; Measles CPE: 10; CYP2C19 activ: 0.1; CYP2C9 activ: 0.5; CYP2C19 inh: 92*

How did Cc1ccc(S(=O)(=O)CNC(=S)c2ccc3ccccc3c2)cc1 do in these assays?
CYP2C9 inh: 60*; Measles CPE: 3; CYP2C19 activ: 0.4; CYP2C9 activ: 0.4; CYP2C19 inh: 60*

How did CCCN1Cc2cccc(C(=O)Nc3ccc(C)cc3)c2C1=O do in these assays?
CYP2C9 inh: 14; Measles CPE: 10; CYP2C19 activ: 1; CYP2C9 activ: 0.9; CYP2C19 inh: 0

How did CN(C)c1ccc(-c2ccncc2)cc1 do in these assays?
CYP2C9 inh: 50; CYP2C19 activ: 0; CYP2C9 activ: 0.5; CYP2C19 inh: 98*

Results for C#CCNC(=O)/C=C/c1ccc(OC)cc1 ?
Measles CPE: 8

What do the screens show for `COc1ccc(C(=O)NCCn2cc(SCC(=O)N3CCOCC3)c3ccccc32)cc1`?
CYP2C9 inh: 24; Measles CPE: 3; CYP2C19 activ: 0.9; CYP2C9 activ: 0.8; CYP2C19 inh: 14

How did CCCCn1cnc2c(cnn2-c2ccc(F)cc2)c1=O do in these assays?
CYP2C9 inh: 56*; Measles CPE: 8; CYP2C19 activ: 0.6; CYP2C9 activ: 0.4; CYP2C19 inh: 43

Results for CCOC(=O)Nc1c(O)ccc2oc(C)c(-c3ccccc3)c12 ?
CYP2C9 inh: 24; Measles CPE: 12; CYP2C19 activ: 0.8; CYP2C9 activ: 0.8; CYP2C19 inh: 21

Results for Cc1noc(C)c1CSc1nnc(-c2ccncc2)n1-c1ccc(Cl)c(Cl)c1 ?
CYP2C9 inh: 59*; Measles CPE: 7; CYP2C19 activ: 0.2; CYP2C9 activ: 0.4; CYP2C19 inh: 84*

What do the screens show for `CC(=O)Nc1ccc(S(=O)(=O)NCCSCc2cccc(Cl)c2)cc1`?
Measles CPE: 10

What do the screens show for `COc1ccc(NC(=O)CN2CCC(Cc3ccccc3)CC2)cc1S(=O)(=O)N1CCOCC1`?
Measles CPE: 16

Results for Cc1ccc(NC(=O)N(Cc2ccco2)Cc2cc3cc(C)cc(C)c3nc2Cl)cc1 ?
CYP2C9 inh: 50*; Measles CPE: 4; CYP2C19 activ: 0.8; CYP2C9 activ: 0.5; CYP2C19 inh: 19

How did COc1cc(/C=C2\SC(c3ccc(C)cc3)=NC2=O)cc(OC)c1O do in these assays?
CYP2C9 inh: 82*; Measles CPE: 7; CYP2C19 activ: 0.3; CYP2C9 activ: 0.2; CYP2C19 inh: 71*

What do the screens show for `CN(C=O)CP(=O)(O)CN1CCCCC1`?
CYP2C9 inh: -20; Measles CPE: 21; CYP2C19 activ: 1.2; CYP2C9 activ: 1.2; CYP2C19 inh: -19

Results for Cc1cc(Cl)c(S(=O)(=O)N/N=C/c2ccc3c(c2)OCO3)c(Cl)c1 ?
CYP2C9 inh: 96*; Measles CPE: 4; CYP2C19 activ: 0.6; CYP2C9 activ: 0; CYP2C19 inh: 39

What do the screens show for `CC(C)(C)C1CCc2c(C(=O)N/N=C/c3cccs3)csc2C1` (configuration not stated)?
CYP2C9 inh: 63*; Measles CPE: 22; CYP2C19 activ: 0.7; CYP2C9 activ: 0.4; CYP2C19 inh: 35

How did COc1ccc(CNC(=O)Cc2csc(Nc3nc(=S)[nH]c4ccccc34)n2)cc1 do in these assays?
CYP2C9 inh: 86*; Measles CPE: 19; CYP2C19 activ: 0.3; CYP2C9 activ: 0.1; CYP2C19 inh: 66*

What do the screens show for `Cc1ccc(SCC(=O)NCc2ccco2)cc1`?
Measles CPE: 20

Results for CNC(=O)CSc1nnc(-c2ccc(S(=O)(=O)N3CCCC3)cc2)n1-c1cccc(C)c1C ?
CYP2C9 inh: 88*; Measles CPE: 27; CYP2C19 activ: 0.8; CYP2C9 activ: 0.1; CYP2C19 inh: 18

Results for Cc1cc(SCC(=O)c2cccs2)nc2c(C)cccc12 ?
CYP2C9 inh: -17; Measles CPE: 6; CYP2C19 activ: 0.8; CYP2C9 activ: 1.2; CYP2C19 inh: 17

What do the screens show for `COc1ccc(OC)c(NC(=O)NCc2ccc(F)cc2)c1`?
CYP2C9 inh: 28; Measles CPE: 8; CYP2C19 activ: 0; CYP2C9 activ: 0.7; CYP2C19 inh: 99*

What do the screens show for `COc1ccc(Cl)cc1NC(=O)CN(C)C1CCCCC1`?
CYP2C9 inh: -129; Measles CPE: 9; CYP2C19 activ: 0.1; CYP2C9 activ: 2.3*; CYP2C19 inh: 86*

How did Cc1ccc(C2NC(c3ccc(C)cc3)C([N+](=O)[O-])C(C)(C)C2[N+](=O)[O-])cc1 (configuration not stated) do in these assays?
Measles CPE: 31

How did CCN(CC)C1=N/C(=C\c2ccc(OC)cc2)C(=O)N1c1ccccc1 do in these assays?
Measles CPE: 69*

Results for COc1ccc(S(=O)(=O)N2CCN(c3ccc(C)cc3C)CC2)cc1OC ?
CYP2C9 inh: 52*; Measles CPE: 5; CYP2C19 activ: 0.5; CYP2C9 activ: 0.5; CYP2C19 inh: 46

What do the screens show for `CCOC(=O)c1c(-c2ccc(C)cc2)csc1NC(=O)CCN1CC(C)OC(C)C1` (configuration not stated)?
Measles CPE: 27

Results for Cc1nc(-c2cccc(S(=O)(=O)N3CCC(C)CC3)c2)cs1 ?
CYP2C9 inh: 41; Measles CPE: 2; CYP2C19 activ: 0.8; CYP2C9 activ: 0.6; CYP2C19 inh: 20

Results for COc1ccccc1C1N(c2cc(Cl)ccc2OC)C(=O)C2CCCN21 (configuration not stated) ?
CYP2C9 inh: -59; Measles CPE: 11; CYP2C19 activ: 0.7; CYP2C9 activ: 1.6; CYP2C19 inh: 32

Results for O=[N+]([O-])c1cccnc1N1CCC(c2cc(-c3cccc(C(F)(F)F)c3)n[nH]2)CC1 ?
CYP2C9 inh: 98*; Measles CPE: 9; CYP2C19 activ: 0.3; CYP2C9 activ: 0; CYP2C19 inh: 67*

What do the screens show for `Cc1ccc2c(c1)C(O)(c1c(C)[nH]c3ccccc13)C(=O)N2` (configuration not stated)?
CYP2C9 inh: 60*; Measles CPE: 5; CYP2C19 activ: 0; CYP2C9 activ: 0.4; CYP2C19 inh: 98*

Results for CCOC(=O)N1CCC(NC(=O)CSCc2nc(-c3sccc3C)oc2C)CC1 ?
CYP2C9 inh: 22; Measles CPE: 12; CYP2C19 activ: 0.6; CYP2C9 activ: 0.8; CYP2C19 inh: 41

What do the screens show for `Cc1ccc2c3c([nH]c2c1C)-c1nonc1CC3`?
Measles CPE: 43*
